Screening data deposited in PubChem BioAssay by several laboratories.
GRK2 aptamer HTS: blocks RNA aptamer binding to human GRK2; P25098; bead flow cytometry, FAM-aptamer displacement from GRK2; inhibition of aptamer binding, % at 10 µM; hit rate 0.59% among 330,000; AID 488847;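 active means inhibition of aptamer binding above 40%, roughly 3 SD of noise, on plates passing a quality check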;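 further: median bead fluorescence of bound FAM aptamer so fluorescent compounds give negative values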
Pemphigus Ab inh: inhibitors of pemphigus antibody binding to human desmoglein-3. DSG3-coupled beads, scFv-anti-DSG3-GFP binding, flow cytometry; hits give low values. P32926. binding (percent of control), % at 10 µM. hit rate 0.48% among 310,000;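 active means binding more than 3 SD below its plate's average and above zero; inconclusive means below that plate limit but binding exactly zero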;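 further: hits lower antibody fragment binding to DSG3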
Target sequence (P32926 whole entry, looked up, the tested form may be a part): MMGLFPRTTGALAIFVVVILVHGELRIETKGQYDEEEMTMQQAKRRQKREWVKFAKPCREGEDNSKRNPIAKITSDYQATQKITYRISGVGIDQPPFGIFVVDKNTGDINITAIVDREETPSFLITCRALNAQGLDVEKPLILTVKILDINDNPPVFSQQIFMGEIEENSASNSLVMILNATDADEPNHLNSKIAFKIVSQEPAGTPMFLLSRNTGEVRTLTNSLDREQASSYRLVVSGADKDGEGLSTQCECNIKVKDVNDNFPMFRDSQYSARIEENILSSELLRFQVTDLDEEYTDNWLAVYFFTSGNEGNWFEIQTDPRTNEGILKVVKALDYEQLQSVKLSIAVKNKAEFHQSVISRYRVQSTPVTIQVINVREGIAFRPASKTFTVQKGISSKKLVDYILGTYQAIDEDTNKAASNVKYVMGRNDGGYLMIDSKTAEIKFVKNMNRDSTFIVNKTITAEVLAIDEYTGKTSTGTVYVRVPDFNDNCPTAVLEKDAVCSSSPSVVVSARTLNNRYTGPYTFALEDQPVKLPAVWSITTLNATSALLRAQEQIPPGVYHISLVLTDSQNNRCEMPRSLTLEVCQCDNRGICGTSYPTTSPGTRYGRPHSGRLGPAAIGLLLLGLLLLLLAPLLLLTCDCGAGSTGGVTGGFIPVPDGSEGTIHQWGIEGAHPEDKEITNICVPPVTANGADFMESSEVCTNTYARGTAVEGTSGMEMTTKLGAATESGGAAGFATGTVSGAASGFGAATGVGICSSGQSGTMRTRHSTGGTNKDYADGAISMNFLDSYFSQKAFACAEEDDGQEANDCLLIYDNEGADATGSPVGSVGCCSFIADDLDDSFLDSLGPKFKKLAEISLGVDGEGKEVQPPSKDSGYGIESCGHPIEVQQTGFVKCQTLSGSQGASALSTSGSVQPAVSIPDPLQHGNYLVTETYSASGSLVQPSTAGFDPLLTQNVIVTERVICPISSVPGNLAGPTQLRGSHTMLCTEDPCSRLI
VLA-4 inh: inhibition in a human VLA-4 binding assay; P13612; VLA-4 expressing cells, ligand binding flow cytometry; inhibition, % (about 7 µM as worked out from the volumes in the protocol); hit rate 0.2% among 330,000; AID 2557; in the data active means inhibition above about 50%
GASC-1 inh: inhibitors of human GASC-1 (JMJD2C) demethylase | Q9H3R0 | GST-JMJD2C(1-420) H3K9me3 demethylation, DELFIA europium | inhibition, % at 2.35 µM | hit rate 0.069% among 330,000;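 active means more than half of a compound's replicate wells show inhibition beyond 50%, single wells judged on their own value; inconclusive means some, but no more than half, of replicates pass 50% inhibition; inactive means no replicate passes 50% inhibition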;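 further: signal counts dimethyl H3K9 product captured on neutravidin plate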
PREPL inhibitor: inhibitors of human prolyl oligopeptidase-like enzyme PREPL. Q4J6C6. recombinant PREPL, fluorescence polarization activity-based probe. inhibition, % at 5.96 µM. hit rate 0.68% among 320,000; in the data active means inhibition above about 43%
Numbers stand for hits. Sampled rows, rich in hits. Any-hit rate of the full collection: about 1.6%.

What do the screens show for `COc1cccc(/C=N/NC(=O)c2cc3cc([N+](=O)[O-])ccc3s2)c1O`?
GRK2 aptamer HTS: 87; Pemphigus Ab inh: inactive; VLA-4 inh: inactive; GASC-1 inh: inactive; PREPL inhibitor: inactive

How did O=[N+]([O-])c1ccc2[nH]c(O)c(N=NC3CCS(=O)(=O)C3)c2c1 (stereo not drawn) do in these assays?
GRK2 aptamer HTS: inactive; Pemphigus Ab inh: 85; VLA-4 inh: inactive; GASC-1 inh: inactive; PREPL inhibitor: inactive

How did C=C(C)C(=O)Nc1cccc(C2=NOC3(C2)C[C@H](C(N)=O)N(C(=O)COc2ccc(Cl)cc2)C3)c1 (stereo partly drawn) do in these assays?
GRK2 aptamer HTS: 97; Pemphigus Ab inh: inactive; VLA-4 inh: inactive; GASC-1 inh: inactive; PREPL inhibitor: inactive

How did Cc1ccccc1C(=O)Nc1nnc(S(=O)(=O)N2CCCCCC2)s1 do in these assays?
GRK2 aptamer HTS: inactive; Pemphigus Ab inh: -6.6; VLA-4 inh: inactive; GASC-1 inh: inactive; PREPL inhibitor: inactive

How did COc1ccccc1/C=C/C(=O)NCC(=O)N/N=C/c1ccc(C)o1 do in these assays?
GRK2 aptamer HTS: inactive; Pemphigus Ab inh: inactive; VLA-4 inh: inactive; GASC-1 inh: inactive; PREPL inhibitor: inactive

What do the screens show for `C/C=C/Cn1c(SCc2ccc(C)cc2)nc2c1c(=O)[nH]c(=O)n2C`?
GRK2 aptamer HTS: inactive; Pemphigus Ab inh: 71; VLA-4 inh: inactive; GASC-1 inh: inactive; PREPL inhibitor: inactive

Results for CCOc1cc(C(=O)N(C)CC(=O)Nc2cccc(F)c2)ccc1OCC(=O)N1CCCCC1 ?
GRK2 aptamer HTS: inactive; Pemphigus Ab inh: inactive; VLA-4 inh: inactive; GASC-1 inh: inactive; PREPL inhibitor: inactive

How did CCc1c(-c2ccccc2)nc2nc(C)c(C)nn12 do in these assays?
GRK2 aptamer HTS: inactive; Pemphigus Ab inh: 33; VLA-4 inh: inactive; GASC-1 inh: inactive; PREPL inhibitor: inactive

Results for COCCn1c(Cc2ccccc2)nnc1SCC(=O)Nc1oc(C)c2c(C)n[nH]c(=O)c12 ?
GRK2 aptamer HTS: inactive; Pemphigus Ab inh: inactive; VLA-4 inh: inactive; GASC-1 inh: inactive; PREPL inhibitor: inactive

How did O=C(COC(=O)C1CC1)NCc1ccccc1Cl do in these assays?
GRK2 aptamer HTS: inactive; Pemphigus Ab inh: inactive; VLA-4 inh: inactive; GASC-1 inh: inactive; PREPL inhibitor: inactive

Results for COC(=O)C1=C(C(=O)OC)[C@@H]2N(Cc3ccccc3)c3ccccc3[C@@]23C[C@@H](C(=O)OC)N(C(=O)c2ccc(Br)cc2)C3=N1 ?
GRK2 aptamer HTS: inactive; Pemphigus Ab inh: inactive; VLA-4 inh: inactive; GASC-1 inh: inactive; PREPL inhibitor: inactive

What do the screens show for `COc1cc(CCC(=O)NCc2ccc(S(N)(=O)=O)cc2)cc(OC)c1OC`?
GRK2 aptamer HTS: inactive; Pemphigus Ab inh: inactive; VLA-4 inh: inactive; GASC-1 inh: inactive; PREPL inhibitor: inactive

What do the screens show for `Cc1sc(NC(=O)CN(Cc2ccc(F)cc2)C(=O)C(C)(C)C)c(C(N)=O)c1C`?
GRK2 aptamer HTS: inactive; Pemphigus Ab inh: inactive; VLA-4 inh: inactive; GASC-1 inh: inactive; PREPL inhibitor: inactive

Results for CCn1c(CC(=O)Nc2ccccc2Cl)nnc1SCC(=O)NC1CCCC1 ?
GRK2 aptamer HTS: inactive; Pemphigus Ab inh: 86; VLA-4 inh: inactive; GASC-1 inh: inactive; PREPL inhibitor: inactive

How did O=C(Cn1c2ccccc2c2nc3n(c(=O)c21)CCS3)Nc1ccccc1C(F)(F)F do in these assays?
GRK2 aptamer HTS: inactive; Pemphigus Ab inh: 93; VLA-4 inh: inactive; GASC-1 inh: inactive; PREPL inhibitor: inactive

What do the screens show for `O/N=C\c1cnc(N2CCN(c3ccccc3)CC2)s1`?
GRK2 aptamer HTS: inactive; Pemphigus Ab inh: inactive; VLA-4 inh: inactive; GASC-1 inh: inactive; PREPL inhibitor: inactive

Results for O=C(N/N=C/c1ccc([N+](=O)[O-])cc1)c1[nH]ncc1Br ?
GRK2 aptamer HTS: inactive; Pemphigus Ab inh: 59; VLA-4 inh: inactive; GASC-1 inh: inactive; PREPL inhibitor: inactive

How did O=C(c1cccs1)c1coc2ccc(O)c(CN3CCOCC3)c12 do in these assays?
GRK2 aptamer HTS: inactive; Pemphigus Ab inh: inactive; VLA-4 inh: inactive; PREPL inhibitor: inactive

What do the screens show for `O=C(CCCCCCN1C(=O)c2ccccc2C1=O)NC1CCCCC1`?
GRK2 aptamer HTS: inactive; Pemphigus Ab inh: -5.7; VLA-4 inh: inactive; PREPL inhibitor: inactive

What do the screens show for `CC(=O)c1ccc(NC(=O)CSc2ccsc2[N+](=O)[O-])cc1`?
Pemphigus Ab inh: 69; GASC-1 inh: inactive

What do the screens show for `O=C(NCc1ccccc1Cl)C1CCN(C(=O)c2ccco2)CC1`?
GRK2 aptamer HTS: inactive; VLA-4 inh: inactive; GASC-1 inh: 58; PREPL inhibitor: inactive

Results for COc1ccccc1OCC(=O)N/N=C(\C)c1ccc2ccccc2c1 ?
Pemphigus Ab inh: inactive

How did CCOCCOc1nc2c(c(=O)n(C)c(=O)n2C)n1Cc1ccc(C)cc1 do in these assays?
GRK2 aptamer HTS: inactive; Pemphigus Ab inh: inactive; VLA-4 inh: inactive; GASC-1 inh: inactive; PREPL inhibitor: inactive

What do the screens show for `C/C(=N/NC(=O)c1ccc(Br)o1)c1cccc(NC(=O)c2ccc(F)cc2)c1`?
GRK2 aptamer HTS: inactive; VLA-4 inh: inactive; GASC-1 inh: inactive; PREPL inhibitor: inactive

Results for CC(C)c1ccc(NC(=O)CCN2C(=O)[C@@H]3Cc4ccccc4CN3C2=O)cc1 ?
GRK2 aptamer HTS: inactive; Pemphigus Ab inh: inactive; VLA-4 inh: inactive; GASC-1 inh: inactive; PREPL inhibitor: inactive

Results for COc1cccc(C2c3c(oc4ccccc4c3=O)C(=O)N2Cc2ccco2)c1 (stereo not drawn) ?
GRK2 aptamer HTS: inactive; Pemphigus Ab inh: 67; VLA-4 inh: inactive; GASC-1 inh: inactive; PREPL inhibitor: inactive

Results for O=C(COC(=O)Cn1cc(C(F)(F)F)ccc1=O)NCc1ccccc1 ?
Pemphigus Ab inh: inactive

How did CS(=O)(=O)c1ccc(NS(=O)(=O)c2ccc(Cl)c(C(=O)NCc3ccco3)c2)cc1 do in these assays?
GRK2 aptamer HTS: inactive; Pemphigus Ab inh: inactive; VLA-4 inh: inactive; GASC-1 inh: inactive; PREPL inhibitor: inactive

How did CC(=O)Nc1ccc(NC(=O)CN2C(=O)COc3ccc(S(=O)(=O)N4CCOCC4)cc32)cc1 do in these assays?
GRK2 aptamer HTS: inactive; Pemphigus Ab inh: inactive; VLA-4 inh: inactive; GASC-1 inh: inactive; PREPL inhibitor: inactive

How did CCCN(C(=O)c1cc(-c2ccco2)nc2ccccc12)c1c(N)n(Cc2ccccc2)c(=O)[nH]c1=O do in these assays?
GRK2 aptamer HTS: inactive; Pemphigus Ab inh: 87; VLA-4 inh: inactive; GASC-1 inh: inactive; PREPL inhibitor: inactive

How did CCOC(=O)c1nc(NNC(=O)c2ccc([N+](=O)[O-])cc2)sc1C do in these assays?
GRK2 aptamer HTS: inactive; Pemphigus Ab inh: inactive; VLA-4 inh: inactive; GASC-1 inh: inactive; PREPL inhibitor: inactive

How did Cc1ccc(NCCC(=O)c2ccccc2)cc1Cl do in these assays?
GRK2 aptamer HTS: inactive; Pemphigus Ab inh: 89; VLA-4 inh: inactive; GASC-1 inh: inactive; PREPL inhibitor: inactive

What do the screens show for `CC(C)c1ccc(N(CC(=O)NC2CCCCC2)C(=O)CCC(=O)Nc2ccccn2)cc1`?
GRK2 aptamer HTS: inactive; Pemphigus Ab inh: 62; VLA-4 inh: inactive; GASC-1 inh: inactive; PREPL inhibitor: inactive
